KDM5B inh – Primary screen for KDM5B Histone Demethylases FDH-coupled qHTS; Lysine-specific demethylase 5B (Homo sapiens), Q9UGL1; KDM5B demethylase, FDH-coupled NADH fluorescence (FDH is formaldehyde dehydrogenase); Potency, µM (series often up to 57.7 µM), hits mostly inhibitors; 220,000 tested, 2.6% active; AID 1347165, 2019; active = well fitted inhibition curve with a large enough effect; note: 0% is about no effect; nearly all actives have a fitted effect of over 70% in size
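Measured: NADH fluorescence change, 30 min, RT. System: KDM5BΔAP 200 nM final, H3K4me3 peptide, α-KG, Fe(II), ascorbate, NAD⁺ plus FDH, pH 7.5 HEPES. Compounds: titrated, 10 min pre-incubation with enzyme.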
Numbers without * were called inactive; i = inactive. The full list was thinned out, with hits kept by preference. Potency is the fitted concentration of half-maximal effect.

SMILES	KDM5B inh
Cc1nc(-c2ccc(N(C)C)cc2)cc([C@H]2CN3CC[C@H]2C[C@@H]3CNC(=O)N2CCOCC2)n1	28µM*
COc1cc2c(cc1OCC1CC1)NC(=O)C21CCN(C(=O)c2ccnn2C)CC1	i
COc1cc2c(cc1OCc1ccccc1)NC(=O)C21CCN(CC2CC2)CC1	i
CSc1ccc(-c2ccc(=O)n3c2[C@@H]2C[C@@H](CN(S(C)(=O)=O)C2)C3)cc1	35µM*
O=C(c1ccccc1)N1C[C@@H]2C[C@H](C1)c1c(-c3ccccc3F)ccc(=O)n1C2	i
N#CC1(c2ccccc2)CCN(C(=O)C2CCN(C(=O)C3CC3)CC2)CC1	i
COc1cc2c(cc1OCC1CC1)NC(=O)C21CCN(C(=O)c2ccccc2)CC1	i
O=C(NC[C@H]1C[C@@H]2CCN1C[C@@H]2CN1C[C@@H]2C[C@H](C1)c1cccc(=O)n1C2)c1ccccc1	i
O=C(C1CCCCC1)N1C[C@@H]2C[C@H](C1)c1c(-c3ccc(Cl)cc3)ccc(=O)n1C2	i
CCN1CCN(C(=O)Cc2c[nH]c3ccccc23)CC1	i
Cc1nnc(NC(=O)c2cccn(Cc3cccc(Cl)c3)c2=O)s1	i
N#CC1=C(N)Oc2nc(SCc3ccccc3)nc(N)c2C1c1ccccc1F (configuration not stated)	i
O=C(c1cccs1)N1C[C@@H]2C[C@H](C1)c1ccc(C3CCCCC3)c(=O)n1C2	i
CS(=O)(=O)NNP(=O)(NNS(C)(=O)=O)NC(=O)c1ccc(Br)cc1	i
COc1cc2c(cc1OCc1ccncc1)NC(=O)C21CCN(Cc2ccccc2O)CC1	i
COc1ccc(-c2cc([C@H]3CN4CC[C@H]3C[C@@H]4CNC(=O)C3CCC3)nc(C)n2)cc1OC	32µM*
O=C(Nc1ccc2n(c1=O)C[C@H]1C[C@@H]2CN(C(=O)c2ccccn2)C1)c1ccccc1	i
CN(C)Cc1ccccc1-c1ccc2n(c1=O)C[C@H]1C[C@@H]2CN(C(=O)c2ccco2)C1	32µM*
O=c1[nH]c(=S)n(-c2ccccc2)c(O)c1C=NCc1ccccn1	i
COc1cccc(C(=O)N2CCC3(CC2)c2nccn2-c2ccccc2CN3C)c1OC	i
COc1cc2c(cc1OCc1ccccc1)NC(=O)C21CCN(Cc2ccccn2)CC1	i
COc1cc2c(cc1OCc1ccccc1)NC(=O)C21CCN(c2cnccn2)CC1	32µM*
Cc1ccc(Cn2cc(C=O)c(-c3ccc(F)cc3)n2)cc1	i
COc1ccccc1NC(=O)N1C[C@@H]2C[C@H](C1)c1c(-c3cccs3)ccc(=O)n1C2	i
COc1ccc([C@@H]2CN(C(=O)c3sccc3C)[C@@H]3C4CCN(CC4)[C@@H]32)cc1	i
SMILES	KDM5B inh
Cn1nc(-c2ccc3ccccc3c2)cc1[C@H]1CN2CC[C@H]1C[C@@H]2CNC(=O)N1CCOCC1	i
O=C(NC1CCCCC1)[C@H]1CN2CC[C@H]1C[C@@H]2Cn1cc(-c2ccccc2)nn1	i
Cc1ccc2c(n1)N(C)[C@H](CO)CCN(C1COC1)C2	32µM*
COCC(=O)NC[C@H]1C[C@@H]2CCN1C[C@@H]2c1cc(-c2ccccc2OC)nc(C)n1	35µM*
COc1ccc(CCNCc2sccc2C)cc1	i
CN1C(=O)C(=Cc2sc(=O)n(-c3ccccc3)c2N2CCCCC2)C(=O)N(C)C1=O	i
CNC(=O)Oc1ccc(C(=O)N2c3ccccc3NC(=O)C2C)cc1 (configuration not stated)	i
COc1cccc(-c2cc(C(F)F)n3ncc(C#N)c3n2)c1	i
Cc1ncc2c(n1)C[C@@H]1CC[C@H]2N1C(=O)C1CCCCC1	i
Cc1nc(N2CC3CC(C2)c2cccc(=O)n2C3)c2c(C)nn(C)c2n1 (configuration not stated)	i
COc1ccc2c(c1)C1(CCN(C(=O)NCC(C)C)C1)C(=O)N2 (configuration not stated)	i
Cc1ccc(-n2c(O)c(C=NCc3ccco3)c(=O)[nH]c2=S)cc1C	i
CN1CCN(C(=O)Cc2c[nH]c3ncc(-c4cccc(OC(F)(F)F)c4)cc23)CC1	35µM*
Cc1ccccc1-c1ccc2n(c1=O)C[C@H]1C[C@@H]2CN(S(=O)(=O)c2ccccc2C#N)C1	i
O=C(Cc1c[nH]c2ncc(-c3cccnc3)cc12)N1CCN(Cc2ccccc2)CC1	i
COc1ccc2c(C)c(C(=O)N3CCC(C#N)(c4ccccc4)CC3)oc2c1	20µM*
CC(=O)c1cccc(NC(=O)NC[C@H]2C[C@@H]3CCN2C[C@@H]3c2cc(-c3cccs3)nc(C)n2)c1	i
Cc1ccccc1-c1ccc2n(c1=O)C[C@H]1C[C@@H]2CN(Cc2cccs2)C1	32µM*
CC1(O)CCC2C3CCC4=CC(=O)CC[C@]4(C)C3CC[C@@]21C (some centres not stated)	i
COCC1CN(C2CCC2)CC12CCN(Cc1cccnc1)CC2 (configuration not stated)	28µM*
C/C(=N\N(C)c1ccccc1)c1c(O)[nH]c(=O)[nH]c1=O	i
C=C[C@H]1CN2CC[C@H]1C[C@@H]2CNC(=O)c1cccnc1SC	i
COc1cccc(-c2cnc3[nH]cc(CC(=O)N4CCN(C)CC4)c3c2)c1	35µM*
C=CCN1CCN(c2cccc(C(F)(F)F)c2)CC1	i
O=c1cc(-c2ccccc2)[se]c2ccccc12	i
SMILES	KDM5B inh
N#Cc1ccc(-c2ccc(OC(=O)CSC(c3ccccc3)c3ccccc3)cc2)cc1	i
O=C(Cc1c[nH]c2ccccc12)N1CCN(CC(=O)N2CCCC2)CC1	i
COc1ccc([C@@H]2CN(c3nccc(C)n3)[C@@H]3C4CCN(CC4)[C@@H]32)cc1	14µM*
Cc1nc(-c2ccccc2)cc([C@H]2CN3CC[C@H]2C[C@@H]3CNC(=O)CCCC(=O)O)n1	i
CN1CCN(C(=O)COc2ccc3ccccc3c2)CC1	i
CCC12CN3CC(CC)(CN(C1)C3c1ccccn1)C2=O (configuration not stated)	i
CC12CCC(=O)C=C1CCC1C2CCC2(C)C1CC[C@]2(C)O (some centres not stated)	i
CCO[C@H]1CN(C(=O)C2(c3ccccc3)CCNCC2)C[C@@H]1O	i
Fc1ccc(C2NCc3ccccc3-n3cccc32)cc1 (configuration not stated)	i
CN1C(=O)CO[C@H]2CN(Cc3ccccn3)C[C@H]21	40µM*
COc1cc2c(cc1-c1cccnc1OC)NC(=O)C21CCN(C(C)=O)CC1	i
CCc1c(C)nc(N2CCN(CC)CC2)[nH]c1=O	i
Cc1cccc([C@H]2C[C@@H](O)[C@@H](O)[C@@H]2NCC2CCCC2)c1	i
COc1ccccc1-n1c(/C=C/c2ccccc2)nc2ccccc2c1=O	i
C=CCN(C)C[C@H]1CN2CC[C@H]1C[C@@H]2CNS(=O)(=O)c1ccc(C)cc1	i
COc1ccc2c(c1)C1(CCN(C(=O)C(C)C)C1)C(=O)N2C (configuration not stated)	i
Cc1ncc2c(n1)C[C@@H]1CC[C@H]2N1C(=O)Cc1ccccc1	i
O=C(Nc1ccc(=O)n2c1[C@@H]1C[C@@H](CN(S(=O)(=O)c3ccccc3)C1)C2)c1ccco1	i

Compound activity deposited in PubChem by National Center for Advancing Translational Sciences (NCATS).
